PAFAH1B3 FP inh = PAFAH1B3 enzyme inhibitors, primary screen, biochemical, fluorescence polarization, human; inhibition, % at 3.39 µM; 0.28% of 340,000 active; Platelet-activating factor acetylhydrolase IB subunit alpha1 (Homo sapiens), Q15102; AID 492972, 2010; recombinant PAFAH1B3, FP-rhodamine probe;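 active = inhibition above the screen-wide average of all tested compounds plus 3 SD, cut at about 25% in these data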
Target sequence (Q15102 whole entry, looked up): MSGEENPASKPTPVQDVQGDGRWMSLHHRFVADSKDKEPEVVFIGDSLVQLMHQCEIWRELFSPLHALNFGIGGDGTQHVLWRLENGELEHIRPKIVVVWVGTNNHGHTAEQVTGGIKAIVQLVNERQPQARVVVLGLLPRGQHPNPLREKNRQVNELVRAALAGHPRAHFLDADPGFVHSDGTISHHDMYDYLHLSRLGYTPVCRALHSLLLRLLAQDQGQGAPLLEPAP
DAGLB inhibitor = DAGLB lipase inhibitors, primary screen, biochemical, fluorescence, HTS | Diacylglycerol lipase-beta (Homo sapiens), Q8NCG7 | HEK293T DAGLB membrane lysate, EnzChek fluorogenic substrate | inhibition, % at 5.17 µM | 0.059% of 340,000 active | AID 504411, 2011; in the data active = inhibition above about 34%
ATG4B inh = ATG4B protease inhibitors, primary screen, biochemical, fluorescence, uHTS | ATG4B cleavage of LC3-PLA2, NBD-HPC fluorescence, 1 h | inhibition, % at 8.33 µM | 0.51% of 340,000 active; in the data active = inhibition above about 40%
PAFAH1B2 inh = PAFAH1B2 enzyme inhibitors, primary screen, biochemical, fluorescence polarization, human | Platelet-activating factor acetylhydrolase IB subunit alpha2 (Homo sapiens), P68402 | recombinant PAFAH1B2, FP-rhodamine activity probe | inhibition, % at 3.39 µM | 1.2% of 340,000 active | AID 492953, 2010;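 active = inhibition above the mean of all tested compounds plus 3 SD, cut at about 24% in these data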
Target sequence (P68402 whole entry, looked up): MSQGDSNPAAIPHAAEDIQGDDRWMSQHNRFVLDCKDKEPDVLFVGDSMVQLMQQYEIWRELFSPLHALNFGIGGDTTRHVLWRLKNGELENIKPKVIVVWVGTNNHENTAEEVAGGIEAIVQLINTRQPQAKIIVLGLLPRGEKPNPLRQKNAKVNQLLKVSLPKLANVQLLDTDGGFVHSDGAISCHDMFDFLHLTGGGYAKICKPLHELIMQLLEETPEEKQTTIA
PAFAH2 FP inh = PAFAH2 enzyme inhibitors, primary screen, biochemical, fluorescence polarization, human | AID 492956, 2010 | inhibition, % at 3.39 µM | 0.99% of 340,000 active | recombinant PAFAH2, FP-rhodamine activity probe;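 active = inhibition above the mean over all tested compounds plus 3 SD, cut at about 30% in these data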;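 also: inhibitors block probe labeling of enzyme so polarization drops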
pPAFAH inh = pPAFAH enzyme inhibitors, primary screen, biochemical, fluorescence polarization, human | Platelet-activating factor acetylhydrolase (Homo sapiens), Q13093 | recombinant pPAFAH, FP-rhodamine probe fluorescence polarization | inhibition, % at 3.39 µM | 1.5% of 330,000 active;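 active = inhibition above the mean inhibition across the screen plus 3 SD, cut at about 25% in these data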;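 also: inhibitors block binding of the rhodamine activity-based probe so polarization drops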
PAFAH2 FP conf = PAFAH2 enzyme inhibitors, confirmation, biochemical, fluorescence polarization, human | 65% of 2,300 active | inhibition, % at 3.39 µM | shares compounds with PAFAH2 FP inh | recombinant PAFAH2, FP-rhodamine activity probe;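 active = mean inhibition over three repeats above a set limit taken from the earlier primary screen, cut at about 30% in these data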;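 also: inhibitor blocks binding of rhodamine activity probe so polarization falls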
Of the large screens only hits and unclear results are named; the others gave an inactive call (follow-up assays come after a bar, where shown). Only some compounds are listed: those with a hit (about 3% of all), similar ones and a draw of the others.

O=C(NC1CC1)c1ccc(CSCc2ccc(Cl)cc2)o1	none (no result: PAFAH1B3 FP inh, ATG4B inh, PAFAH1B2 inh, PAFAH2 FP inh, pPAFAH inh)
CNC(=O)CSc1nc(N)c2c3c(sc2n1)CCC3	none
Nc1nnc(CC(=O)N/N=C/c2ccc(-c3ccc(Cl)cc3Cl)o2)s1	PAFAH2 FP inh 49.7 | PAFAH2 FP conf 31.3
O=C(COc1ccccc1)NCC(=O)Nc1ccncc1	none
Cc1ccc(S(=O)(=O)N2CCOCC2)cc1NC(=O)COC(=O)/C=C/c1ccco1	PAFAH2 FP inh 46 | PAFAH2 FP conf 45
Cc1ccc(/C=C/C(=O)OCC(=O)NCc2ccccc2)o1	PAFAH2 FP inh 51.5 (no result: pPAFAH inh) | PAFAH2 FP conf 39.5
S=C(NCc1ccccc1Cl)Nc1ccccc1Cl	none
Cc1cccc(NC(=O)COC(=O)c2ccc(C)c(S(=O)(=O)N3CCCCC3)c2)c1	PAFAH2 FP inh 42 | PAFAH2 FP conf 38
CCN(CC)c1ccc(S(=O)(=O)N2CCOCC2)cc1NC(=O)COC(=O)/C=C/c1ccc(C)o1	PAFAH2 FP inh 38.1 | PAFAH2 FP conf 40.1
CC(C)(C)c1ccc(C(=O)C2CCCN(C(=O)CN3CCCC3=O)C2)cc1 (stereo not drawn)	none
O=C1OC(C(=O)NCc2ccccc2)Cc2ccccc21 (stereo not drawn)	PAFAH2 FP inh 35 | PAFAH2 FP conf inactive
Cc1nnc(N2CCC(C(=O)NC3CCC(C)CC3)CC2)c2nn(-c3ccc(Cl)cc3)c(C)c12 (stereo not drawn)	none
CCc1ccc2nc(SCC(=O)N3CC(=O)Nc4ccccc43)c(C#N)cc2c1	none
CCOc1ccc(C(=O)OCC(=O)NCc2ccco2)cc1OCC	PAFAH2 FP inh 74.3 | PAFAH2 FP conf 46.0
NS(=O)(=O)c1ccc(CCNC(=O)c2ccc(NS(=O)(=O)c3ccc4[nH]c(=O)[nH]c4c3)cc2)cc1	none
CN(C)c1cccc(C(=O)OCC(=O)NC2CCCC2)c1	PAFAH2 FP inh 76.9 | PAFAH2 FP conf 77.6
COc1ccc(CC(=O)NCC2CCCCC2)cc1OC	none
COc1ccc(N2CCN(C(CNC(=O)COc3ccccc3)c3ccco3)CC2)cc1 (stereo not drawn)	none
NC(=O)COc1c(-c2ccc(Br)o2)oc2ccccc2c1=O	PAFAH2 FP inh 31.1 | PAFAH2 FP conf inactive
COC(=O)Cn1cc(/C=C(/C#N)C(=O)N2CCOCC2)c2ccccc21	none
CCS(=O)(=O)c1ccc2c(c1)N(S(C)(=O)=O)CC(C(=O)NN)O2 (stereo not drawn)	none
Cc1cc2n(n1)C(c1ccccc1)Nc1ccccc1-2 (stereo not drawn)	none
CC1CCN(C(=O)COC(=O)c2ccc3c(c2)OCO3)CC1	PAFAH2 FP inh 39.3 | PAFAH2 FP conf inactive
Nc1nnc(CC(=O)N/N=C/c2ccc(-c3ccccc3Cl)o2)s1	PAFAH2 FP inh 29.7 | PAFAH2 FP conf inactive
CCN(C(=O)COC(=O)CCC(=O)c1ccc(C)cc1)c1c(N)n(Cc2ccccc2)c(=O)[nH]c1=O	none (no result: pPAFAH inh)
CC1CCN(C(=O)COC(=O)c2ccc(N3CCCC3=O)cc2)CC1	PAFAH2 FP inh 36.8 | PAFAH2 FP conf 29.7
O=C(COC(=O)c1ccccc1)NCCC1=CCCCC1	PAFAH2 FP inh 35 | PAFAH2 FP conf 31
CC1CCN(C(=O)COC(=O)c2ccc3c(c2)OCCO3)CC1	PAFAH2 FP inh 46.4 | PAFAH2 FP conf 29.9
Cc1ccsc1C(=O)OCC(=O)NCCC1=CCCCC1	PAFAH2 FP inh 32 | PAFAH2 FP conf inactive
Cn1cnnc1Sc1ccc(/C=C(\CC(=O)O)c2nc3ccccc3s2)cc1[N+](=O)[O-]	none
NC(=O)CSc1nc2cc(Cl)ccc2c(=O)n1C1CCCCC1	none
COCCNC(=O)c1ccc2c(c1)ncn2-c1cccc(C)c1	none
O=C(COc1ccc(Cl)cc1)OCC(=O)N1CCCC1	PAFAH2 FP inh 36.7 | PAFAH2 FP conf inactive
O=C(CNS(=O)(=O)c1ccccc1)N/N=C/c1ccccc1[N+](=O)[O-]	none
COc1ccc(N2CCN(C(=O)Cn3c(=O)[nH]c4ccccc4c3=O)CC2)cc1	none (no result: PAFAH1B3 FP inh, DAGLB inhibitor, ATG4B inh, PAFAH1B2 inh, PAFAH2 FP inh)
